Inconclusive results are not listed. Calls of active or inactive are those of the source.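 How the source made its calls, unless noted: active means normalized viability below 100% at a tested concentration; inactive means the rest.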

The values that follow come from PubChem BioAssay.

Experiment [1] is described as follows: drug combination growth inhibition, ovarian cancer – cell-based, oncology-focused library, rucaparib conditional, profiling panel (AID 1508598). Conditions: patient-derived ovarian cancer cells, CellTiter-Glo viability, 144 h, stronger effect = lower value.
The nature of experiment [2]: viability loss in pontine glioma line – cell-based, SU-DIPG-XVII, MIPE5.0, CellTiter-Glo, qHTS, dose response (AID 1347060; cut-off not given, nearly all actives have AC50 up to about 26 µM;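 on AC50: cells exposed to compound for 48 hours before viability readout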). As to conditions: CellTiter-Glo ATP luminescence. (ATP-based viability assays read luminescence as a measure of living cells.)
Experiment [3] in a line: viability loss in pontine glioma line – cell-based, JHH-DIPG-1, MIPE4.0, CellTiter-Glo, qHTS, dose response (AID 1347062; cut-off not given, nearly all actives have AC50 up to about 27 µM;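 on AC50: cells exposed to compound for two days before readout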). As to conditions: JHH-DIPG-1 viability, CellTiter-Glo ATP luminescence.
Experiment [4] in a line: viability loss in pontine glioma line – cell-based, SU-DIPG-XIII, MIPE5.0, CellTiter-Glo, qHTS, dose response (AID 1347064; cut-off not given, nearly all actives have AC50 up to about 23 µM;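 on AC50: cells exposed to compound for 48 hours before the viability read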). As to conditions: CellTiter-Glo ATP luminescence.
A short description of experiment [5]: viability loss in pontine glioma line – cell-based, SU-DIPG-XXV, MIPE5.0, CellTiter-Glo, qHTS, dose response (AID 1347065; cut-off not given, nearly all actives have AC50 up to about 26 µM;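 further: cells exposed to compound for 48 hours before ATP readout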). Conditions: CellTiter-Glo ATP luminescence.
Experiment [6] can be described thus: growth inhibition of DIPG cells – cell-based, MIPE4.0 library, CellTiter-Glo luminescence, qHTS (AID 1347066; cut-off not given, nearly all actives have AC50 up to about 30 µM;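 further: cells exposed to compound for 48 hours before readout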). As to conditions: SU-DIPG-VI viability, CellTiter-Glo ATP luminescence.
The nature of experiment [7]: growth inhibition of DIPG cells – cell-based, MIPE5.0 library, qHTS (AID 1347068; cut-off not given, nearly all actives have IC50 up to about 30 µM;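 on IC50: cells exposed to compound for 48 hours before viability readout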). As to conditions: SU-DIPG-XXV viability. (In qHTS, concentration-response curves come from the screen itself.)
Experiment [8] in a line: JHH-DIPG-1 glioma cell viability, MIPE5.0 library, CellTiter-Glo luminescence, qHTS (AID 1347067; cut-off not given, nearly all actives have AC50 up to about 26 µM;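 further: cells exposed to compound for 48 hours before readout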). As to conditions: JHH-DIPG-1 glioma viability, CellTiter-Glo ATP luminescence.
The nature of experiment [9]: viability loss with induced miR-34 in A549 – imaging, A549 dox-inducible miR-34, nuclei and caspase counts, primary screen (AID 1347080;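 active means compounds whose cell count with miR-34 switched on is under 0.7 times the count with it off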). Conditions: A549 miR-34 inducible, Hoechst nuclei count, 48 h.
The nature of experiment [10]: compounds altering HSF1 focus formation in cells – imaging, Selleck Cancer Library (AID 1347162; in the data active means plate-normalised HSF1 focus index below about 0.46). Conditions: human cells, HSF1 nuclear foci imaging, at 10 µM; SSMD: measured here: HSF1 foci SSMD mean; cell count: measured here: cell number; plate-normalised HSF1 focus index: stronger effect = lower value.
A short description of experiment [11]: MELAS cybrid and Rieske KO viability enhancers – cell-based, MELAS cybrids, Rieske KO mouse fibroblasts, CellTiter-Glo, primary screen (AID 1508586;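 active means mean z-score across replicates of 1.96 or higher in either the MELAS or the Rieske mutant cell line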;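 further: z relative to plate mean and SD of compound and empty wells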). Conditions: low glucose.
[12] abbreviates: at 0.313 µM, OCI-C5x cells, without rucaparib.
The mark [13] stands for this setting: at 0.313 µM, OCI-P5x cells, with rucaparib 20 µM, 100% = cells with rucaparib alone.
The mark [14] stands for this setting: at 0.313 µM, OCI-P5x cells, without rucaparib.
The mark [15] stands for this setting: at 1.25 µM, OCI-C5x cells, with rucaparib 10 µM, 100% = cells with rucaparib alone.
[16] abbreviates: at 1.25 µM, OCI-C5x cells, without rucaparib.
The mark [17] stands for this setting: at 1.25 µM, OCI-P5x cells, with rucaparib 20 µM, 100% = cells with rucaparib alone.
[18] abbreviates: at 1.25 µM, OCI-P5x cells, without rucaparib.
The mark [19] stands for this setting: at 5 µM, OCI-C5x cells, with rucaparib 10 µM, 100% = cells with rucaparib alone.
The mark [20] stands for this setting: at 5 µM, OCI-C5x cells, without rucaparib.
Setting [21] is: at 5 µM, OCI-P5x cells, with rucaparib 20 µM, 100% = cells with rucaparib alone.
Setting [22] is: at 5 µM, OCI-P5x cells, without rucaparib.

Take `Cc1ccc(C(=O)N(CCCN)[C@@H](c2nc3cc(Cl)ccc3c(=O)n2Cc2ccccc2)C(C)C)cc1`: the viability is 65.1% (active) in [1] (setting [12]); 54.8% (active) in experiment [1] (setting [13]); 22.4% (active) in experiment [1] (setting [14]); 50.7% (active) in experiment [1] (setting [15]); 61.5% (active) in experiment [1] (setting [16]); 56.9% (active) in experiment [1] (setting [17]). For the same compound, the viability in experiment [1] (setting [18]) is 24.3% (active); in [1] (setting [19]) it was 6.32% (active); in [1] (setting [20]), 47.8% (active); in experiment [1] (setting [21]), 26.6% (active); in experiment [1] (setting [22]) it was 17.1% (active).
Regarding `COc1ccc(C2=N[C@H](c3ccc(Cl)cc3)[C@H](c3ccc(Cl)cc3)N2C(=O)N2CCNC(=O)C2)c(OC(C)C)c1`, the AC50 in experiment [2] is 14.8 µM (active); in experiment [3], 23.5 µM (active); in experiment [4] it was 16.6 µM (active); in experiment [5], 10.5 µM (active). For the same compound, the compound was classed as inactive in [6] and in experiment [7].
Consider `Cn1cc(/C=C/C(=O)c2cccc(F)c2)cc1/C=C/C(=O)NO`, for which the AC50 in experiment [2] was 3.72 µM (active); in experiment [4], 2.35 µM (active); in experiment [5] it was 5.25 µM (active); in experiment [8], 13.2 µM (active). Also, the result in experiment [3] and in [6] was inactive.
For `O=C(Nc1cc(Cl)cc2c1[nH]c1cnccc12)c1cccnc1`, the call in experiment [2], in experiment [3], in [4], in experiment [5], in experiment [6] and in experiment [8] was inactive. The result in experiment [7] was inactive.
For `COc1ccc(S(=O)(=O)Nc2cccnc2Nc2ccc(O)cc2)cc1`, the AC50 in experiment [2] is 0.263 µM (active); in experiment [3] it was 0.166 µM (active); in [4] it was 0.468 µM (active); in [8], 0.468 µM (active). In addition, in experiment [7], the IC50 is 10.5 µM (active). In addition, the fold change in [9] (stronger effect = lower value, cell number ratio, induced over uninduced) is 1.24 (inactive); in [9] (measured here: relative caspase fold change +Dox/-Dox), 0.79. The cell count in [9] (measured here: total cells with miR-34 induction, stronger effect = lower value) worked out at 1190; in [9] (measured here: total cells without miR-34 induction), 962; in experiment [10] it was 7150. In [10], this compound displayed an SSMD of 1.94. For the same compound, the plate-normalised HSF1 focus index in [10] is 1.07 (inactive). In addition, the z-score in [11] (MELAS cybrid survival, CellTiter-Glo 48 h, stronger effect = higher value) was 0.679 (inactive); in experiment [11] (Rieske KO mouse fibroblast survival, CellTiter-Glo 72 h), -0.295. Further, the viability is 111% (inactive) in experiment [1] (at 0.000305 µM, OCI-C5x cells, with rucaparib 10 µM, 100% = cells with rucaparib alone); 122% (inactive) in [1] (at 0.000305 µM, OCI-C5x cells, without rucaparib); 117% (inactive) in experiment [1] (at 0.000305 µM, OCI-P5x cells, with rucaparib 20 µM, 100% = cells with rucaparib alone); 128% (inactive) in [1] (at 0.000305 µM, OCI-P5x cells, without rucaparib); 119% (inactive) in experiment [1] (at 0.00122 µM, OCI-C5x cells, with rucaparib 10 µM, 100% = cells with rucaparib alone); 133% (inactive) in experiment [1] (at 0.00122 µM, OCI-C5x cells, without rucaparib). For the same compound, the viability in experiment [1] (at 0.00122 µM, OCI-P5x cells, with rucaparib 20 µM, 100% = cells with rucaparib alone) was 118% (inactive); in experiment [1] (at 0.00122 µM, OCI-P5x cells, without rucaparib), 119% (inactive); in experiment [1] (at 0.00488 µM, OCI-C5x cells, with rucaparib 10 µM, 100% = cells with rucaparib alone) it was 119% (inactive); in experiment [1] (at 0.00488 µM, OCI-C5x cells, without rucaparib), 133% (inactive); in experiment [1] (at 0.00488 µM, OCI-P5x cells, with rucaparib 20 µM, 100% = cells with rucaparib alone), 112% (inactive); in [1] (at 0.00488 µM, OCI-P5x cells, without rucaparib), 121% (inactive). Moreover, the viability in experiment [1] (at 0.0195 µM, OCI-C5x cells, with rucaparib 10 µM, 100% = cells with rucaparib alone) was 113% (inactive); in experiment [1] (at 0.0195 µM, OCI-C5x cells, without rucaparib) it was 128% (inactive); in experiment [1] (at 0.0195 µM, OCI-P5x cells, with rucaparib 20 µM, 100% = cells with rucaparib alone), 108% (inactive); in experiment [1] (at 0.0195 µM, OCI-P5x cells, without rucaparib), 122% (inactive); in [1] (at 0.0781 µM, OCI-C5x cells, with rucaparib 10 µM, 100% = cells with rucaparib alone) it was 110% (inactive); in experiment [1] (at 0.0781 µM, OCI-C5x cells, without rucaparib) it was 134% (inactive). Also, the viability was 111% (inactive) in [1] (at 0.0781 µM, OCI-P5x cells, with rucaparib 20 µM, 100% = cells with rucaparib alone); 111% (inactive) in experiment [1] (at 0.0781 µM, OCI-P5x cells, without rucaparib); 58.8% (active) in experiment [1] (at 0.313 µM, OCI-C5x cells, with rucaparib 10 µM, 100% = cells with rucaparib alone); 76.1% (active) in experiment [1] (setting [12]); 94.4% (active) in experiment [1] (setting [13]); 28.4% (active) in experiment [1] (setting [14]). In addition, the viability in experiment [1] (setting [15]) was 50% (active); in [1] (setting [16]), 49.6% (active); in experiment [1] (setting [17]), 72.9% (active); in [1] (setting [18]), 23% (active); in experiment [1] (setting [19]), 43.3% (active); in experiment [1] (setting [20]), 62% (active). Also, the viability is 70.9% (active) in experiment [1] (setting [21]) and 17.9% (active) in experiment [1] (setting [22]).

For orientation: viability means a read-out of living cells in per cent, often relative to untreated cells. The AC50 is the midpoint of the concentration-response curve, whichever way the signal moves. By IC50 is commonly meant the point on the concentration scale where inhibition reaches its midpoint.
